Pf growth 48h – Primary qHTS for delayed death inhibitors of the malarial parasite plastid, 48 hour incubation | P. falciparum luciferase growth in erythrocytes, 48 h | Potency, µM (highest dose often 28.7 µM), for inactives: at the top dose activity change, negative = inhibition, hits mostly inhibitors | hit rate 5.9% among 310,000 | AID 504832, 2011; also: % is scaled to controls: 0 for no effect and ±100 for the full control effect
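Erythrocytes infected with P. falciparum carrying an integrated firefly luciferase reporter (2% hematocrit, 0.1% parasitemia final) were exposed to compounds in RPMI 1640 with 0.5% Albumax at 37 C, 5% CO2. Growth inhibition was scored as reduced luminescence.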
RE007 growth inh – qHTS Assay for Inhibitors of the HIV-1 protein Vpr; S. pombe RE007 Vpr strain, BacTiter-Glo ATP luminescence, 24 h; Potency, µM (series often up to 92.2 µM), inactives show at the highest dose activity change, negative = less growth, hits mostly inhibitors; hit rate 0.21% among 360,000; active = well fitted falling curve with a large enough effect; inconclusive = small, poorly fitted or top-dose-only effect; inactive = no such curve, though single readings can be large or run the other way; also: % is scaled to controls: 0 for no effect and ±100 for the full control effect; nearly all actives have a fitted effect of over 50% in size
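Fission yeast RE007 carrying one integrated HIV-1 vpr copy, seeded at OD 0.01 in PMG+AL medium with 23 nL pinned compound. Grown 24 h at 30 degrees; viability read by BacTiter-Glo luminescence after 5 min.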
SARS PLP yeast – qHTS of Yeast-based Assay for SARS-CoV PLP; S. cerevisiae expressing SARS-CoV PLpro, growth rescue; hit rate 0.19% among 330,000; AID 485353, 2010; Potency, µM (doses to about 32.9 µM), for the others: top-dose activity, positive = growth rescue, hits mostly activators; calls by dose curve; also: 0% is about no effect; nearly all actives have a fitted effect of over 55% in size
Pf growth 96h – Primary qHTS for delayed death inhibitors of the malarial parasite plastid, 96 hour incubation; hit rate 6.9% among 320,000; AID 504834, 2011; P. falciparum luciferase reporter growth, 96 h; Potency, µM (highest dose often 28.7 µM), for the others: at the highest dose activity change, negative = inhibition, hits mostly inhibitors; also: % is scaled to controls: 0 for no effect and ±100 for the full control effect
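Infected RBCs, 2% Hct / 0.05% parasitemia final; luciferase-reporter P. falciparum; cpd 96 h, 37 C, 5% CO2; luciferase detection reagent; luminescence.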
NS1 function inh – qHTS Assay for Inhibitors of Influenza NS1 Protein Function; hit rate 0.4% among 270,000; Potency, µM (titrated, usually from 46.1 µM), for inactives: at the top dose activity, positive = more growth; calls by dose curve; also: actives are rising curves; nearly all actives have a fitted effect of over 50% in size
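Read-out: OD600 growth recovery of NS1-expressing budding yeast. Cells grown overnight at 30C in -URA glucose medium, washed, resuspended and diluted 1:100 in 2% galactose assay medium, pH 6.0. Same strain lacking NS1 served as positive control.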
* = called active by the depositor; u = inconclusive; x = not tested or not shown. Only some compounds are listed: those with a hit (about 9.5% of all), similar ones and a draw of the others. Unless noted, calls follow the shape of the dose curve; as a rule, active = well fitted inhibition curve with a large enough effect; inconclusive = small, poorly fitted or top-dose-only effect, or another doubt; inactive = no such curve, though single readings can be large or run the other way. Potency is read from the fitted curve at half-maximal effect.

SMILES | Pf growth 48h | RE007 growth inh | SARS PLP yeast | Pf growth 96h | NS1 function inh
CCC(=O)Nc1cccc(-c2csc(-c3ccccc3)n2)c1 | 34% | -1% | -110% | -2% | -47%
COc1cccc(CNC(=O)COc2cc3c(c4oc(=O)cc(C)c24)CCC(C)(C)O3)c1 | 9.3µM* | -12% | -6% | 13µM* | 3%
COc1ccc(/C=C2\N=C(c3ccc(C)cc3)OC2=O)cc1 | 29% | -12% | -2% | 322% | 14%
NC1=NC(=O)/C(=C/c2ccc(Br)cc2)S1 | 13% | -2% | 0% | 2.3µM* | 0%
O=C(Nc1cccc(Cl)c1)ON=C1c2ccccc2-c2ccccc21 | 8% | -22% | -32% | 141% | -112%
Cc1onc(-c2ccccc2)c1C(=O)Nc1ccc(Cl)c(S(=O)(=O)N2CCOCC2)c1 | u | 0% | 9% | u | x
COC(=O)C1=C(c2ccc(F)cc2F)C[C@@H]2CC[C@H]1N2C(=O)NCC1CC1 | 24% | 4% | -6% | 39% | x
Cc1ccccc1-n1cnc2c(sc3nc(N4CCOCC4)c4c(c32)CCCC4)c1=O | 10µM* | -1% | 1% | u | 11%
CCOc1ccccc1Oc1cn[nH]c1-c1ccc(O)cc1O | 8.3µM* | 6% | 0% | 9.3µM* | 6%
CCOc1ccc(NC(=O)COC(=O)c2cc(C)oc2C)cc1 | x | -23% | -4% | x | x
CN(C)c1nc(NCc2ccccc2)nc(N/N=C/c2ccc(Cl)cc2Cl)n1 | u | -3% | 4% | 9.3µM* | 20%
COC(=O)COn1c(-n2nc(C)cc2C)nc2ccccc2c1=O | 9.3µM* | 2% | 16% | x | 2%
NC(=O)CSc1nc(-c2ccccc2)nc2c1CCCC2 | 9% | 14% | -1% | 7.4µM* | 4%
CCOc1ccc(CCNC(=O)c2ccc3nc(CC)c(CC)nc3c2)cc1 | -12% | 6% | 1% | 13µM* | 7%
CCC(C)Sc1ccc([C@@H]2[C@H]3C(=O)N(CC)C(=O)[C@H]3[C@]3(C(=O)OC)CCCN23)cc1OC (some centres not stated) | 12µM* | 10% | -5% | 10µM* | x
CCOc1ccccc1NC(=O)C(OC(=O)c1cc(C)oc1C)c1ccccc1 (configuration not stated) | 13µM* | 11% | 3% | u | -23%
CCCC1COC(Cn2cncn2)(c2ccc(Cl)cc2Cl)O1 (configuration not stated) | 12µM* | -5% | -20% | 10% | -120%
Cc1ccc(CSCC(=O)N(C)CC(=O)Nc2ccccc2Cl)cc1 | u | -7% | -6% | -25% | x
COCCCn1c(=NC(=O)c2ccccc2)c(C#N)cc2c(=O)n3cccc(C)c3nc21 | 2.9µM* | 2% | -1% | u | 6%
Cc1ccccc1NC(=O)CSc1nn2c(=O)c(C)nnc2s1 | u | -6% | -1% | u | x
O=C(Cn1cnc2ccccc2c1=O)c1ccc(OC(F)F)cc1 | -8% | 2% | 0% | 4% | -51%
Cc1cc(C(=O)C(C)OC(=O)c2ccc(NC(=O)CC#N)cc2)c(C)n1-c1ccccc1 (configuration not stated) | 13µM* | 9% | 7% | 8.3µM* | x
Cc1cc(NS(=O)(=O)c2ccc(NC(=O)COc3c(C)cc(Br)cc3C)cc2)no1 | -7% | 11% | 10% | 9.3µM* | 23%
COc1ccc(C=NNC(=O)c2ccccc2NS(=O)(=O)c2cccs2)cc1O | x | 4% | 14% | x | x
Fc1cccc(Cn2cc(C(=S)N3CCOCC3)c3ccccc32)c1 | u | 2% | -1% | 120% | 4%
SMILES | Pf growth 48h | RE007 growth inh | SARS PLP yeast | Pf growth 96h | NS1 function inh
COc1ccc(N(C(=O)CNC(=O)c2ccco2)C(C(=O)NC2CCCC2)c2ccncc2)cc1 (configuration not stated) | 11% | 1% | 0% | 2.6µM* | 3%
CC(=O)c1ccccc1NS(=O)(=O)c1ccc2c(c1)CC(=O)N2 | u | 2% | 0% | 4.7µM* | x
O=C(Nc1ccccc1)Nc1cc(OCC(F)(F)F)cc(OCC(F)(F)F)c1 | 2.6µM* | 1% | u | 3.3µM* | 4%
Cc1ccc(N(C)C(=O)c2ccc(CNc3c(N4CCC(C)CC4)c(=O)c3=O)cc2)cc1 | 9.3µM* | -12% | -2% | u | 0%
COc1ccc(CNCCc2c[nH]c3ccccc23)c(OC)c1OC | -10% | 3% | -8% | u | -1%
C#CC[N+](CC)(CC)CC#Cc1ccccc1 | u | 0% | 2% | u | -2%
CCOc1ncccc1C(=O)OCCCC(=O)c1ccc(Br)cc1 | -22% | -12% | 0% | -28% | x
CCOC(=O)c1sc(NC(=O)CSc2nnnn2-c2ccc(C)c(C)c2)nc1C | 24% | 21% | -7% | 2.3µM* | 2%
CCCC(NC(=S)NCC1CCCO1)C12CC3CC(CC(C3)C1)C2 (configuration not stated) | 2.6µM* | -4% | 3% | -1% | x
CC(c1nc2ccccc2[nH]1)N(C(=O)Cc1csc2ccccc12)c1cccnc1 (configuration not stated) | x | 0% | x | x | x
Cc1cc(C)c(NC(=O)CS(=O)CC(=O)NC2CCCc3ccccc32)c(C)c1 (configuration not stated) | -6% | 6% | 1% | 10µM* | 1%
Cc1ccc2c(c1)C1CN(C)CCC1N2C(=O)c1cn(-c2ccccc2)nc1-c1ccccc1 (configuration not stated) | 13µM* | 20% | 1% | u | x
CCn1nnnc1SCC(=O)N1CCCCC1 | -10% | -6% | -6% | 101% | x
COC(=O)c1ccc(C(=O)OC)c(NC(=O)CS(=O)(=O)Cc2ccccc2)c1 | 6% | -11% | 3% | 5.2µM* | -8%
O=C(COc1ccc(S(=O)(=O)N2CCOCC2)cc1)Nc1ccc2c(c1)OCCO2 | u | 7% | -2% | x | -20%
CCCCc1nnc(SCCSc2nnc(CCCC)n2N)n1N | -12% | 14% | 9% | 13µM* | -5%
CCOC(=O)[C@H]1[C@H]2COc3cc(OC)ccc3[C@@H]2N2C(=O)N(c3ccc(Cl)cc3)C(=O)[C@@]12C | -94% | 1% | -7% | 5.2µM* | 12%
COc1ccc(C(=O)Nc2nc3ccccc3[nH]2)cc1S(=O)(=O)N1CCOCC1 | -3% | 3% | -2% | -16% | -10%
CC1(C)CC(=O)C2=C(C1)OC1=C(C(=O)CC(C)(C)C1)C2c1ccc(O)cc1O | 12µM* | u | -23% | 10µM* | -84%
CCOC(=O)Cn1cc(/C=C(\C#N)C(=O)N2CCOCC2)c2ccccc21 | 18% | 1% | 0% | 39% | -3%
O=[N+]([O-])c1ccccc1S(=O)(=O)NCc1ccc(F)cc1 | 1% | -14% | 0% | 0% | -4%
